In PubChem BioAssay AID1626 (SRMLSC, 2009):
Screen size: about 220,000 compounds; about 2,000 (0.91%) were called active. Roughly 2% stayed inconclusive and do not appear here. Only a sample is shown. Potency and affinity values are given separately. Values without a mark were called inactive. Rule as the data show it: inconclusive = inhibition above about 80% without an active follow-up result; inactive = below that; test concentration not stated here.

experiment: M. tuberculosis H37Rv growth inhibitors, H37Rv strain (AID 1626); details: stronger effect = higher value, concentration not given here;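 also: bacteria incubated seven days before Alamar blue readout; 0% = bacteria only wells and 100% = bacteria with antibiotic wells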

Structure (SMILES)	inhibition [%]
COCCCNC(=O)c1ccc(N2CCOCC2)c(NS(=O)(=O)c2ccc(OC)cc2)c1	-10.8
Cc1ccc(SC[C@H](c2ccccc2)N2CCN(CCc3ccccc3)CCC2=O)cc1	0.98
COC(=O)C(C(=O)OC)c1ccc(N)cc1	79.1
N/C(=N/OC(=O)c1ccccc1Cl)c1nonc1N	-5.25
N=C(N)CCCOc1ccccc1-c1ccccc1	4.47
O=C(CN1C(=O)c2ccccc2C1=O)Nc1ccc(N2CCOCC2)cc1	1.44
O=C(NCCN1CCOCC1)c1ccc2c(c1)N(Cc1cccc(F)c1)C(=O)c1ccccc1S2	2.5
Cc1cc(Cl)n2c(nc3ccccc32)c1C#N	-11.2
Cc1cc(Nc2c(C)n(C)n(-c3ccccc3)c2=O)n2c(nc3cc(F)c(F)cc32)c1C#N	-5.9
COC(=O)c1[nH]c2ccc(Br)cc2c1NC(=O)C(C)N1CCN(C2CCCCC2)CC1 (stereo not drawn)	-3.42
CN(C(=O)COC(=O)c1c2c(nc3ccccc13)/C(=C/c1cccc([N+](=O)[O-])c1)CCC2)C1CCS(=O)(=O)C1 (stereo not drawn)	78.5
CC1CCc2nc3ccccc3c(C(=O)OCC(=O)NC3CCS(=O)(=O)C3)c2C1 (stereo not drawn)	-5
Cc1nn(C)c(C(=O)Nc2ccn(Cc3ccccc3F)n2)c1[N+](=O)[O-]	-2.14
O=[N+]([O-])c1ccc(NCCCO)c(S(=O)(=O)N2CCOCC2)c1	-3.72
COc1ccc2c(c1)sc(=N)n2CC(=O)Nc1cc(C)cc(C)c1	3.49
COc1ccc2c(c1)c1ccccc1n2C	-6.03
O=C(O)COc1ccccc1Cc1ccccc1	-9.69
O=C(COc1ccc(F)cc1)N1c2ccccc2CCc2ccccc21	6.06
O=C(CCC1CCCN(c2ncccn2)C1)N1CCN(c2ccccn2)CC1 (stereo not drawn)	0.77
N#C/C(=C\c1ccco1)c1nc2ccccc2s1	4.85

Structure (SMILES)	inhibition [%]
N#C/C(=C/c1ccncc1)c1nc2ccccc2s1	4.82
Cc1ccc(OCC(=O)n2nc(C)cc2C)c(C)c1	10
COc1ccc(N2C(=O)CC(N3CCC(c4nc5ccccc5[nH]4)CC3)C2=O)cc1 (stereo not drawn)	-1.11
O=C(CN1C(=O)NC2(CCCCCCC2)C1=O)N1CCc2ccccc2C1	-9.98
CSc1nsc(SCC(=O)Nc2nc3ccccc3s2)n1	52.1
CSc1nsc(SCC(=O)Nc2ccc3c(c2)OCCO3)n1	-14.4
O=C(CSc1nc2ccccc2s1)Nc1ccc2c(c1)OCO2	76.4
COc1ccc2nc(NC(=O)CSc3nnnn3C3CCCCC3)sc2c1	0.53
CSc1nsc(SCC(=O)Nc2nc3ccc(C)cc3s2)n1	10.3
CCn1nnnc1SCC(=O)Nc1nc2ccc(OC)cc2s1	1.9
CSc1nsc(SCC(=O)Nc2cccc(C(C)=O)c2)n1	-15.7
CCOc1ccc2nc(SCC(=O)NC(=O)C(C)C)sc2c1	3.81
O=C1c2ccccc2C(Nc2ccc(S(=O)(=O)N3CCOCC3)cc2)N1Cc1ccco1 (stereo not drawn)	-2.41
CC(CC(=O)N1CCN(c2ccc(C(F)(F)F)cn2)CC1)n1ccnc1 (stereo not drawn)	1.81
O=C(Cc1ccc(-n2c(=O)c3sccc3n(CC(=O)Nc3ccccc3F)c2=O)cc1)NCc1ccco1	-10.9
COc1ccc(C(CC(=O)N2CCCC(C)C2)c2c(OC)cc(OC)c3c(-c4ccccc4)cc(=O)oc23)cc1 (stereo not drawn)	-5.32
COc1cc(C(CCN2CCCC2)c2c(OC)cc(OC)c3c(-c4ccccc4)cc(=O)oc23)cc(OC)c1OC (stereo not drawn)	-3.05
COc1cc(C(CCN2CCCC(C)C2)c2c(OC)cc(OC)c3c(-c4ccccc4)cc(=O)oc23)cc(OC)c1OC (stereo not drawn)	71
COc1cc(OC)c2c(-c3ccccc3)cc(=O)oc2c1C(CC(=O)N1CCOCC1)c1ccc(N(C)C)cc1 (stereo not drawn)	-7.25
O=C(Cc1c(Cl)cccc1Cl)Nc1cccc(S(=O)(=O)N2CCOCC2)c1	9.23

Structure (SMILES)	inhibition [%]
OC(COc1ccc(-c2ccccc2)cc1)CN1CCOCC1 (stereo not drawn)	8.22
CCOc1ccccc1NC(=O)Cn1c(=O)oc2ccccc21	6.54
Cc1nn(-c2ccccn2)c2c1C(c1ccccc1Cl)C1=C(N2)c2ccccc2C1=O (stereo not drawn)	5.6
Cc1nn(-c2ccccn2)c2c1C(c1c(F)cccc1Cl)C1=C(N2)c2ccccc2C1=O (stereo not drawn)	8.57
Cc1cc(C)c(C#N)c(Oc2ccc(O)cc2)n1	8.87
O=C1C=C(c2cccs2)CC(c2cccs2)C1n1cnc([N+](=O)[O-])c1 (stereo not drawn)	8.22
CC(=O)C1C(=O)C=C(c2cccs2)CC1c1ccccc1 (stereo not drawn)	2.98
Cc1ccc(S(N)(=O)=O)c(C)c1N1CCCC1=O	-3.84
Cc1ccc(-c2noc(CCC(=O)Nc3ccc4c(c3)OCO4)n2)cc1	67.5
COc1ccc(CCC(=O)Nc2ccc3c(c2)OCCO3)cc1	-2.09
Cc1ccc(-c2noc(CCC(=O)NCCCN3CCN(c4ccc(F)cc4)CC3)n2)cc1	-9.54
COc1ccc(-c2noc(CCC(=O)Nc3cc(OC)ccc3OC)n2)cc1	3.07
COc1cc(OC)c(NC(=O)CCc2nc(-c3ccc(C)cc3)no2)cc1Cl	-0.67
COc1ccc(-c2noc(CCC(=O)NCCCN3CCN(c4ccc(F)cc4)CC3)n2)cc1	8.36
COc1ccc(-c2noc(CCC(=O)Nc3cc(Cl)c(OC)cc3OC)n2)cc1	14.3
COc1ccc(-c2noc(CCC(=O)Nc3cccc(C)c3)n2)cc1	78.2
CCOc1ccc(-c2nc(N)ncc2Oc2ccc(OC)cc2)c(O)c1	1.63
CCOc1ccc(CN2CCN(Cc3cccc4c3OCO4)CC2CCO)cc1 (stereo not drawn)	5.32
